ssDAF12 agonist = S. stercoralis DAF-12 nuclear receptor activators, primary screen, cell-based, luminescence, HEK293, GRIP1 co-expression, lit1-tk-luc. HEK293 ssDAF-12/GRIP1 lit1-tk-luc reporter; % of 3 µM dafachronic acid response. activation, % at 6.8 µM. 1% of 370,000 active. Nuclear hormone receptor DAF-12 (Strongyloides stercoralis);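 active = activation above the mean over all tested compounds plus 3 SD, cut at about 0.9% in these data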
hgDAF12 agonist = H. glycines DAF-12 receptor agonists, primary screen, cell-based, luminescence, HEK293, GAL4 fusion, UAS-luciferase. Nuclear hormone receptor DAF-12 (Heterodera glycines), GAL4 fusion. HEK293 GAL4-hgDAF12 UAS-luciferase reporter, agonist luminescence; normalized to butyrate control. activation, % at 6.8 µM. 1.8% of 370,000 active;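 active = activation above a cutoff set at the mean of all screened compounds plus 3 SD, cut at about 10% in these data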
SMARCA2 act = SMARCA2 (BRM) function activators, primary screen, cell-based, luminescence, high throughput; MG213 cells, MMTV-luciferase reporter, dexamethasone, overnight; activation, % at 9.1 µM; 1% of 370,000 active; AID 652017, 2013; in the data active = activation above about 7.8%
DAX1 inh-1 = DAX1 (NR0B1) inhibitors on StAR promoter, primary screen, cell-based, luminescence, SF-1 (NR5A1), full-length DAX-1; HEK293T StAR-luciferase reporter, SF-1/DAX-1 repression relief; 1.1% of 370,000 active; inhibition, % at 6.8 µM; AID 652010, 2013;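 active = inhibition above the mean over all tested compounds plus 3 SD, cut at about 3.6% in these data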;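 also: higher inhibition means more luminescence from relief of DAX-1 repression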
DAX1 inh-2 = DAX1 (NR0B1) inhibitors, primary screen, cell-based, HEK293, Gal4-DAX1, luciferase luminescence; Nuclear receptor subfamily 0 group B member 1 (Homo sapiens), P51843; HEK293 Gal4-DAX1 luciferase reporter; inhibition, % at 6.75 µM; 0.99% of 340,000 active; AID 504766, 2011;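 active = inhibition above the mean over all tested compounds plus 3 SD, cut at about 4.2% in these data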;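 also: inhibition shows as a rise in luminescence from relieved DAX1 repression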
Target sequence (P51843 207-470 limits assumed): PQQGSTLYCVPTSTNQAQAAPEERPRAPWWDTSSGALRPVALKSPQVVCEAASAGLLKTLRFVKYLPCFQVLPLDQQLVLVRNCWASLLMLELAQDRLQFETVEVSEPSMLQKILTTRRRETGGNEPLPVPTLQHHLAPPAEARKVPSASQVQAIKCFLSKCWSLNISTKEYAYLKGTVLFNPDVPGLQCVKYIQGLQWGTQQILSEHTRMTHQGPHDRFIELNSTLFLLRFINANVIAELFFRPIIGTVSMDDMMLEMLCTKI
hcDAF-12 act = H. contortus DAF-12 nuclear receptor activators, primary screen, cell-based, luminescence, HEK293, lit1-tk-luc reporter; activation, % at 6.8 µM; HEK293 hcDAF-12 lit1-tk-luc reporter; 0% DMSO, 100% Δ7-dafachronic acid; AID 652067, 2013; 1.4% of 370,000 active;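 active = activation above the mean of all tested compounds plus 3 SD, cut at about 5.5% in these data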
SMARCA2 act conf = SMARCA2 (BRM) function activators, confirmation, cell-based, luminescence, triplicate; shares compounds with SMARCA2 act; MG213 cells, MMTV-luciferase with dexamethasone, overnight; MG213 cells expressing E1A, Rb sequestered; DMSO wells 0%, reference activator 100%; activation, % at 9.1 µM; 30% of 3,500 active; AID 652260, 2013;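 active = activation above its plate's cutoff, the mean activation of tested wells plus 3 SD, cut at about 7.9% in these data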
VP16 Luc act = GAL4-VP16 luciferase reporter activation, counter-screen for SMARCA2 (BRM) activator project, cell-based, pG5luc, luminescence, high throughput; shares compounds with SMARCA2 act; HEK293 GAL4-VP16 pG5luc reporter; scaled: DMSO wells 0%, SAHA wells 100%; activation, % at 9.1 µM; 41% of 3,500 active;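 active = activation above the solvent-only control well mean plus 3 SD, averaged across control plates, cut at about 5.2% in these data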
Numbers stand for hits; – = inactive; · = not tested or not shown. A selection: hits, their analogues and other compounds. The true share with any hit is near 4.8%.

SMILES	ssDAF12 agonist	hgDAF12 agonist	SMARCA2 act	DAX1 inh-1	DAX1 inh-2	hcDAF-12 act	SMARCA2 act conf	VP16 Luc act
c1csc(-c2csc(-c3cccs3)n2)c1	–	–	–	–	–	–	·	·
CCN1CC(c2ccccc2)C(c2ccc(Cl)cc2)=N1 (configuration not stated)	–	–	8.3	–	–	–	–	–
CCCC1CCC2(CC1)CCC2OC(=S)Nc1cccc(I)c1 (configuration not stated)	–	–	·	·	·	–	·	·
CC1CCN(CCc2nc3cc(NC(=O)NC4CCCCC4)ccc3n2C)CC1	–	–	8.5	–	–	–	–	–
Cc1ccccc1C(=O)NNC(=O)c1ccc(Br)cc1	–	–	9.0	–	–	–	–	5.5
COc1ccc(OC)c(C(=O)NC2CCSc3ccccc32)c1 (configuration not stated)	–	–	–	–	–	–	·	·
Cn1nc2c3ccccc3n(Cc3ccccc3)c2nc1=S	–	–	9.1	–	–	–	10	–
CCOc1ccccc1CN1CCNC(=O)C1CC(=O)N(C)CCC1CCOCC1 (configuration not stated)	–	–	–	–	–	–	·	·
CC(C)CN1CN2Cc3ccccc3C2CS1(=O)=O (configuration not stated)	–	–	–	–	·	–	·	·
Cc1cccc(Cn2ncc(Cl)c(Cl)c2=O)c1	–	–	10	–	–	–	–	–
COC(=O)c1c(N)c2ccccc2[nH]c1=O	–	–	–	–	–	–	·	·
CCOC(=O)Cn1cc(CN2CCS(=O)(=O)N(Cc3ccc(F)cc3)C(C(=O)OC)C2)nn1 (configuration not stated)	–	–	8.5	–	·	–	–	–
O=C(OCC1CC(c2ccccc2Cl)=NO1)c1ccc(Br)cc1 (configuration not stated)	–	–	11	–	–	–	–	–
COc1ccc(OC)c(S(=O)(=O)N2CCCCC2C(=O)N2CCCN(C)CC2)c1 (configuration not stated)	–	–	–	–	·	–	·	·
O=C(CCc1ccccc1)N[C@H]1[C@H](OCc2ccccc2)CCC[C@@]12C(=O)N(Cc1ccccc1)c1ccc(-c3ccccn3)cc12	–	–	–	–	·	–	·	·
O=C(Nc1ccccc1)c1ccc(OC(=O)c2cc3ccccc3o2)cc1	–	–	–	–	–	–	·	·
Cc1cc(Cl)c2oc(C(=O)NCC(C)(C)N3CCOCC3)c(C)c2c1	–	–	9.3	–	–	–	–	5.2
COc1ccc(C2c3[nH]c4ccccc4c3CCN2C(=O)c2cc3ncccn3n2)c(F)c1 (configuration not stated)	–	–	–	–	–	–	·	·
CCN(CC)S(=O)(=O)c1ccc(C(=O)NNC(=O)c2cccs2)cc1	–	–	11	–	–	–	–	–
CC(=O)Nc1cccc(NC(=O)c2cc3ccccc3o2)c1	–	–	–	–	–	–	·	·
O=C(NCc1cccs1)C1CCC(CNS(=O)(=O)c2cccc3cccnc23)CC1 (configuration not stated)	–	–	–	–	·	–	·	·
Cc1cccc(NC(=O)C2CCN(c3nnc(-n4cccc4)s3)CC2)c1C	–	–	–	–	·	–	·	·
C[C@@H]1C=CCCO[C@]12C(=O)N(Cc1ccc(Br)cc1)c1ccccc12	–	–	–	–	·	–	·	·

Compound activity (PubChem BioAssay)
